Assay results from PubChem BioAssay.
The source made the active and inactive calls.

Tests used:
[1] = binders of probe aFSTL3 on microarray, primary screen, stem cell growth factor project, biochemical, small-molecule microarray, fluorescence 635/667 (AID 1064); conditions: higher = more signal;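 further: measures binding of the biotinylated anti-FSTL3 antibody to printed compounds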
[2] = binders from COS7 lysate, DM2A8 probe, primary screen, torsin A project, cell lysate, small-molecule microarray, fluorescence 635/667 (AID 1065); conditions: higher = more signal, COS7 lysate expressing mutant human TOR1A
[3] = binders of probe aFGF2 on microarray, primary screen, stem cell growth factor project, biochemical, small-molecule microarray, fluorescence 635/667 (AID 1067); conditions: higher = more signal;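 further: measures binding of biotinylated aFGF2 protein to printed compounds on slides; z-score merges feature fluorescence and signal-to-noise across triplicate slides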
[4] = binders of probe aFGF10 on microarray, primary screen, stem cell growth factor project, biochemical, small-molecule microarray, fluorescence 635/667 (AID 1071); conditions: higher = more signal;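 further: score merges 667 nm spot intensity and signal to noise from triplicate slides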
[5] = biological target: Neurogenic locus notch homolog protein 2 (Homo sapiens) (UniProt Q04721); assay: Notch2 binders on small-molecule microarrays, primary screen, biochemical, small-molecule microarray, 635 nm fluorescence, stem cell growth factors (AID 1073); conditions: Notch2 binding, higher = more signal
[6] = biological target: Pro-neuregulin-1, membrane-bound isoform (Homo sapiens) (UniProt Q02297); assay: NRG1 binders on small-molecule microarrays, primary screen, psychiatric disease protein project, biochemical, small-molecule microarray, fluorescence 635/667 (AID 1075); conditions: NRG1 binding, 635 nm fluorescence, higher = more signal;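 further: score combines 667 nm spot fluorescence with signal to noise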
[7] = system: Neuregulin-1 EGF-like domain; assay: binders of neuregulin-1 EGF-like domain, primary screen, biochemical, small-molecule microarray, 635 nm fluorescence (AID 1081); conditions: small-molecule microarray binding, higher = more signal;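 further: binding of the protein to compounds printed on small-molecule microarray slides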
[8] = FRG1 promoter luciferase signal modulators, primary screen, FRG1 inhibition for FSHD, cell-based, C2C12 myotubes, firefly/Renilla luciferase, luminescence (AID 1084); conditions: higher = more signal, called active from +8 up or from −8 down
[9] = binders of probe aFST on microarray, primary screen, stem cell growth factor project, biochemical, small-molecule microarray, fluorescence 635/667 (AID 1086); conditions: higher = more signal;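 further: score merges 667 nm fluorescence with signal-to-noise of each printed compound spot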
[10] = binders of probe aHhip on microarray, primary screen, stem cell growth factor project, biochemical, small-molecule microarray, fluorescence 635/667 (AID 1087); conditions: higher = more signal;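 further: score merges spot fluorescence at 667nm with spot signal to noise ratio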

Chain of Neurogenic locus notch homolog protein 2 (Homo sapiens) (Q04721 whole entry, looked up, canonical isoform): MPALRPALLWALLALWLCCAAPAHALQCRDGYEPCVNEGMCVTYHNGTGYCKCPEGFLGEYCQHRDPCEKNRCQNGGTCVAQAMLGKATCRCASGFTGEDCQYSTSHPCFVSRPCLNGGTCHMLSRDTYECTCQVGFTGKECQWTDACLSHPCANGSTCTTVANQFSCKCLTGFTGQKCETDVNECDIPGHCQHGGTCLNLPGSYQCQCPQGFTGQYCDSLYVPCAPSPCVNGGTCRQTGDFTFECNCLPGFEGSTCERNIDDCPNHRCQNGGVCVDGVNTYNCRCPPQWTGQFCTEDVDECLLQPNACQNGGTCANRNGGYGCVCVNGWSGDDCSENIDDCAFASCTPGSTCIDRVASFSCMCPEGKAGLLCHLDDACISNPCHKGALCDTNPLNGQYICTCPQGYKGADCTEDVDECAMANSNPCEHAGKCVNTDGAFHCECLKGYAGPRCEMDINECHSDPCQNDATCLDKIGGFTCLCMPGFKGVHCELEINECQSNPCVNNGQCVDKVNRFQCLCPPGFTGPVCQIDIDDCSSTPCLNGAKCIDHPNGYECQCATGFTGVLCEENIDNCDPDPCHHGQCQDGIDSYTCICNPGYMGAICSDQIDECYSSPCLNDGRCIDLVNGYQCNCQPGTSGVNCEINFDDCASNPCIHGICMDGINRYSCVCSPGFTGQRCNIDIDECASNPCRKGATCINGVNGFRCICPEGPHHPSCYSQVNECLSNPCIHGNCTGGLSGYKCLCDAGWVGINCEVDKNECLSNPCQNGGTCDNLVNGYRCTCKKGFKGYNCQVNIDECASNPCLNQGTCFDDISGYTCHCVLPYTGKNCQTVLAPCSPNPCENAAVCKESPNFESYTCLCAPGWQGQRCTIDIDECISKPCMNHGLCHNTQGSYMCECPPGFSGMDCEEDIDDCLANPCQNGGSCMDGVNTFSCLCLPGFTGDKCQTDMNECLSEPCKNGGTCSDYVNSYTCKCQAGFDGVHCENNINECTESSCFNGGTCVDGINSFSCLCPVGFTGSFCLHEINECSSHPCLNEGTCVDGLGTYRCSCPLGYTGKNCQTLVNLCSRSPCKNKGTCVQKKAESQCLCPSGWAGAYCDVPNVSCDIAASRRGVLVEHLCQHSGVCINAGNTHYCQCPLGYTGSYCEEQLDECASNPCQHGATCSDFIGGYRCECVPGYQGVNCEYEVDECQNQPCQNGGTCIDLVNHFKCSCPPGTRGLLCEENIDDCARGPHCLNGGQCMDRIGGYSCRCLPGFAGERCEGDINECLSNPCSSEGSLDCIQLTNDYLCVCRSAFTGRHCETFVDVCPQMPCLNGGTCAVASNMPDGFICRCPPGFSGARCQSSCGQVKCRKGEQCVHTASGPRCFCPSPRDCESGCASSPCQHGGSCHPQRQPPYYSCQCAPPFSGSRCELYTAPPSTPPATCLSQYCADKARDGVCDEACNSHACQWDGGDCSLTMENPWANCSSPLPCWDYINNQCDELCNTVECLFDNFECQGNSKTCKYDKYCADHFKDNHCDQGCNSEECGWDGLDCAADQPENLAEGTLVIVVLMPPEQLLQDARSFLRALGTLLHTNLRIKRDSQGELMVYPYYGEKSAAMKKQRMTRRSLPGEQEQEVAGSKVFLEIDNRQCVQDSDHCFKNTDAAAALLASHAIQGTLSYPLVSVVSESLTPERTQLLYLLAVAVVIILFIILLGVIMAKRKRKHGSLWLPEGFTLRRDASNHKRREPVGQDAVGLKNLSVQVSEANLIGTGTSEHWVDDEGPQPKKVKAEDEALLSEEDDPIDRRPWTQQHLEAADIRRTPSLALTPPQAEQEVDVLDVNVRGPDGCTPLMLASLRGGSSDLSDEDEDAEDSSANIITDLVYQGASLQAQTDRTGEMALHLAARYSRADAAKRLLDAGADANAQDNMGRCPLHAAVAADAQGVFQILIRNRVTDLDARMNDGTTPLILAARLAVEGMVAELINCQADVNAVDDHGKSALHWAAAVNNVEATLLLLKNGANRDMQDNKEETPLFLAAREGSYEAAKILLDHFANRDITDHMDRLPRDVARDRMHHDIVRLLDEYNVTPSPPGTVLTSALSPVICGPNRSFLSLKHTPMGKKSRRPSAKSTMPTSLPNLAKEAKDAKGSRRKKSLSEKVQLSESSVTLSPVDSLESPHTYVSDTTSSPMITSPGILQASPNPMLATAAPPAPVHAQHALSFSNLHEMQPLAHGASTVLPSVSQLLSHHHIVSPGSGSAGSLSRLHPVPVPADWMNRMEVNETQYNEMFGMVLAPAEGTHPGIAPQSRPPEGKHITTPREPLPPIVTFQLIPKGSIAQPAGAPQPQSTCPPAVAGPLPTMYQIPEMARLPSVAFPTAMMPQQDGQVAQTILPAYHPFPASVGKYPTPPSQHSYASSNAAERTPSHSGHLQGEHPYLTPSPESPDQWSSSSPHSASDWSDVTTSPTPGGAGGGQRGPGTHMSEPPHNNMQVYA
Chain of Pro-neuregulin-1, membrane-bound isoform (Homo sapiens) (Q02297 whole entry, looked up, the tested form may be a part, canonical isoform): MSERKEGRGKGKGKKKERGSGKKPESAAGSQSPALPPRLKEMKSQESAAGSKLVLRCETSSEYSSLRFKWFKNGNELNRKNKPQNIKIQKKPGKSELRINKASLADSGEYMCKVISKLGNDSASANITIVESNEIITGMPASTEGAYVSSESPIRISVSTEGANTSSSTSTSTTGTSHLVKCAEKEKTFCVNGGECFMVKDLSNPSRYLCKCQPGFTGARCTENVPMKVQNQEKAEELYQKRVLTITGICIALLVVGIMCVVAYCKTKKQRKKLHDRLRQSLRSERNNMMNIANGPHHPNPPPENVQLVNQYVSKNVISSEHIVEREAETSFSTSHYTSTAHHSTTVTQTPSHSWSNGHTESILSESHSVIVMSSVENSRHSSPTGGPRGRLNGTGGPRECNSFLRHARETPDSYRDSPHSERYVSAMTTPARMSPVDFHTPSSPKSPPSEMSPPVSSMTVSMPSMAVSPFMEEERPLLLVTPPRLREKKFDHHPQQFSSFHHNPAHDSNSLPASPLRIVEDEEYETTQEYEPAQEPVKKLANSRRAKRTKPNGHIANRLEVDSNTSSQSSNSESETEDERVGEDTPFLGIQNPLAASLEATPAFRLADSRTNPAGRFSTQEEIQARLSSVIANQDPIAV

Row | SMILES | composite z-score [1] | composite z-score [2] | composite z-score [3] | composite z-score [4] | composite z-score [5] | composite z-score [6] | composite z-score [7] | z-score [8] | composite z-score [9] | composite z-score [10]
1 | CCOC(=O)C1=C[C@@H](C(C)C)N(S(=O)(=O)c2ccc(C)cc2)[C@H]1c1ccccc1F | -0.487 | 0.267 | -0.0924 | 0.817 | 1.65 | 1.23 | 1.1 | -1.83 (inactive) | 0.904 | -0.305
2 | COc1ccc([Si](C)(C)[C@@H]2[C@@H](CCn3cc([C@H](O)c4ccccc4)nn3)O[C@]3(C(=O)N(Cc4cccc(N5CCC5=O)c4)c4ccccc43)[C@H]2C)cc1 | -0.0168 | -0.185 | -0.116 | 0.232 | -0.205 | 0.292 | 0.729 | 0.795 (inactive) | -0.162 | -0.249
3 | CCOC(=O)C1=CC[C@@H](c2ccc(C(F)(F)F)cc2)N(S(=O)(=O)c2ccc(C)cc2)[C@H]1c1ccccc1 | 0.371 | 1.4 | 0.0917 | 0.599 | 1.38 | 1.3 | 1.25 | -0.364 (inactive) | 1.04 | -0.0296
4 | CCCCCCCCCCC(O)C1C=CC2C(=O)NC(=O)C2N1Nc1ccc(Cl)cc1Cl (stereo not given) | 0.133 | -1.22 | -0.0667 | 0.159 | -0.218 | 1.02 | 0.436 | 1.32 (inactive) | 0.0804 | -0.0237
5 | C[N+](C)(C)CCCC[C@@H]1NC(=O)[C@@H]2C[C@H](C(=O)NCCCCCN)[C@H](c3ccc(O)cc3)N2C1=O | 0.419 | 0.896 | 0.0522 | 0.628 | 1 | 1.54 | 0.636 | -1.76 (inactive) | 1.19 | 0.266
6 | O=C1C[C@@](C(=O)NCc2ccccc2)(c2ccc([N+](=O)[O-])cc2)[C@@H](c2ccc(CO)cc2)N1CC12CC3CC(CC(C3)C1)C2 | -0.237 | 0.447 | 0.0024 | 0.435 | 0.815 | 0.939 | 1.27 | -2.72 (inactive) | 0.282 | -0.0994
7 | O=C(O)[C@H]1C[C@H]2C(=O)N3CCC[C@H]3C(=O)N2[C@H]1c1ccc(O)cc1 | 1.22 | -0.104 | -0.195 | -0.929 | -2.12 | -0.0857 | 0.804 | -0.305 (inactive) | -0.834 | 0.147
8 | COC(=O)C[C@H]1O[C@@H](CCc2ccccc2)[C@@H](C)[C@@H]1[Si](C)(C)c1ccc(OC)cc1 | -0.136 | -0.724 | -0.17 | -0.318 | -0.514 | -0.553 | -0.743 | -0.149 (inactive) | -0.165 | -0.137
9 | C=C(CCCC)/C(=C/C[C@H](OC(C)=O)c1ccc(OCCO)cc1)c1cnc2ccccc2c1 | -0.173 | 0.641 | -0.115 | 0.372 | 1.21 | 1.32 | 1.18 | -0.851 (inactive) | 0.703 | -0.0672
10 | C=CC[C@@]1(C(=O)N2CCCCC2)N=C(c2ccc(OCCCO)cc2)O[C@@H]1c1ccccc1CN=[N+]=[N-] | 0.134 | 0.432 | 0.084 | 0.378 | 1.6 | 1.8 | 1.32 | -1.43 (inactive) | 0.938 | -0.219
11 | CC(=O)NCCCC[C@@H]1NC(=O)[C@H]2C[C@@H](C(=O)NCCCCCNC(=O)CS)[C@@H](c3ccc(O)cc3)N2C1=O | 0.894 | 0.122 | -0.0358 | -0.0035 | -0.886 | 0.0616 | 1.34 | 0.515 (inactive) | -0.226 | -0.175
12 | O=C1C2C=CC(C(O)c3c(F)cccc3Cl)N(Nc3ccccc3F)C2C(=O)N1c1ccccc1 (stereo not given) | 0.472 | 0.374 | 0.11 | 0.574 | 1.65 | 1.37 | 1.15 | -3.2 (inactive) | 1.04 | 0.113
13 | COc1ccc([Si](C)(C)[C@H]2[C@H](CCO)O[C@@]3(C(=O)N(Cc4ccccc4)c4ccc(N5CCCCC5=O)cc43)[C@@H]2C)cc1 | -0.347 | 0.455 | -0.0428 | 0.74 | 0.333 | 0.39 | 0.909 | -2.44 (inactive) | -0.227 | -0.0645
14 | CO[C@H]1O[C@H](CO)[C@@H](OC(=O)Nc2ccccc2-c2ccccc2)[C@H](OC(=O)Nc2ccccc2-c2ccccc2)[C@@H]1OC(=O)Nc1ccccc1-c1ccccc1 | 0.0212 | 0.503 | -0.152 | 1.03 | 1.1 | 1.35 | 1.19 | 0.722 (inactive) | 0.807 | -0.189
15 | COc1ccc([C@H]2OC[C@@H]3CCC(=O)N32)cc1 | -0.136 | 0.428 | -0.169 | 0.733 | 0.471 | 0.0194 | 1.19 | 0.0543 (inactive) | 0.664 | -0.0581
16 | O=C(CS)NCCCCCNC(=O)[C@@H]1C[C@@H]2C(=O)NCC(=O)N2[C@@H]1c1cccc(OCCO)c1 | 0.312 | 0.389 | -0.12 | -0.161 | -0.067 | -0.515 | 1.1 | -0.612 (inactive) | -0.188 | -0.166
17 | CCCNC(=O)[C@@H]1c2ccccc2C(=O)N(Cc2ccccc2OC)[C@H]1c1ccc(CO)cc1 | -0.148 | 1.34 | -0.0058 | 0.479 | 0.901 | 1.66 | 0.977 | -2.3 (inactive) | 0.274 | -0.201

Row | SMILES | composite z-score [1] | composite z-score [2] | composite z-score [3] | composite z-score [4] | composite z-score [5] | composite z-score [6] | composite z-score [7] | z-score [8] | composite z-score [9] | composite z-score [10]
18 | CC(C)CN1C(=O)[C@@]2(c3ccc([N+](=O)[O-])cc3)CC(=O)N(C3CCCCC3)[C@@H]2c2ccc(CO)cc21 | 0.206 | -0.72 | -0.0954 | -0.991 | -0.649 | -0.303 | -0.429 | 0.953 (inactive) | -1.09 | -0.0994
19 | COCCOC(=O)N1C(=O)[C@@]2(c3ccccc31)[C@H](C(=O)N1CCCCCCC1)[C@H]1C(=O)O[C@H](c3ccccc3)[C@H](c3ccccc3)N1[C@@H]2c1ccc(OCCO)cc1 | 4.16 | 2.62 | 1.09 | 1.49 | 1.75 | 2.93 | 1.5 | -1.64 (inactive) | 3.82 | 3.98
20 | [N-]=[N+]=NCc1ccccc1[C@@H]1OC(c2ccc(OCCCO)cc2)=N[C@]1(CCS(=O)(=O)c1ccccc1)C(N)=O | 0.339 | 0.852 | 0.175 | 0.647 | 1.33 | 2.06 | 1.34 | 1.81 (inactive) | 1.71 | -0.165
21 | C=CCNC(=O)[C@@H]1[C@H]2C(=O)O[C@H](c3ccccc3)[C@H](c3ccccc3)N2[C@H](c2ccc(OCCO)cc2)[C@@]12C(=O)N(C(=O)OCCOC)c1ccc(C#CCC(C(=O)OC)C(=O)OC)cc12 | -0.426 | 1.25 | 0.0408 | 1.05 | 1.1 | 1.48 | 1.12 | 1.26 (inactive) | 0.88 | 0.386
22 | COCCOC(=O)N1C(=O)[C@@]2(c3cc(C#CC4(O)CCCCCC4)ccc31)[C@H](c1ccccc1OCCO)N1[C@H](c3ccccc3)[C@H](c3ccccc3)OC(=O)[C@H]1[C@@H]2C(=O)N1CCc2cc(OC)c(OC)cc2C1 | -0.207 | 0.788 | -0.0685 | 0.542 | 1.03 | 1.6 | 1.19 | -0.658 (inactive) | 0.223 | 0.177
23 | C#CCNCc1ccccc1 | -0.443 | 0.0591 | -0.114 | 0.227 | 0.461 | -0.358 | 0.0262 | 0.938 (inactive) | -0.115 | -0.236
24 | CC(=O)NCCCC[C@@H]1NC(=O)[C@H]2C[C@@H](C(=O)O)[C@@H](c3ccc(O)cc3)N2C1=O | -0.0025 | 0.843 | -0.0135 | 0.607 | 1.23 | 1.1 | 1.3 | -0.316 (inactive) | 0.904 | 0.213
25 | COc1ccccc1CN1C(=O)c2ccccc2[C@@H](C(=O)NCc2ccccc2)[C@@H]1c1ccc(CO)cc1 | -0.232 | 0.939 | -0.171 | -0.298 | 0.0668 | 1.1 | 1.26 | -2.9 (inactive) | 0.635 | -0.34
26 | C=CCN(Cc1ccccc1)C(=O)C(c1cccs1)N(C(=O)/C=C\C(=O)O)c1ccc(CCOCCO)cc1 (stereo not given) | 0.146 | -0.182 | -0.176 | -0.865 | -1.84 | 0.718 | 0.0305 | 0.988 (inactive) | -1.35 | -0.134
27 | COCCCNC(=O)[C@@]1(CCS(=O)(=O)c2ccccc2)N=C(c2ccc(OCCCO)cc2)O[C@H]1c1ccccc1N=[N+]=[N-] | 0.205 | 2.1 | 0.137 | 1.17 | 1.48 | 1.7 | 1.23 | 1.72 (inactive) | 1.63 | -0.0645
28 | COCCOC(=O)N1C(=O)[C@@]2(c3ccccc31)[C@H](C(=O)N1CCc3cc(OC)c(OC)cc3C1)[C@H]1C(=O)O[C@H](c3ccccc3)[C@H](c3ccccc3)N1[C@@H]2c1ccc(O)cc1 | -0.159 | 0.706 | -0.0303 | 0.647 | 1.28 | 0.832 | 1.26 | -2.26 (inactive) | -0.0345 | 0.0302
29 | CCCCN1CC=CC23O[C@@H]4C=CCOC(=O)[C@@H]4[C@H]2C(=O)N(CCCCCCO)[C@@H]3C1=O (stereo not given in full) | 1.22 | -0.64 | -0.141 | -1.34 | -1.86 | 1.01 | 1.3 | -0.0048 (inactive) | -0.581 | -0.134
30 | O=C(O)[C@H](Cc1ccccc1)n1cc(-c2ccccc2)nn1 | -0.37 | -0.104 | -0.0583 | 0.399 | 0.533 | 0.0865 | 0.871 | 1.33 (inactive) | 0.328 | -0.181
31 | O=C1OCCC=C[C@H]2OC34C=CCN(Cn5nnc6ccccc65)C(=O)[C@H]3N(CCO)C(=O)[C@@H]4C12 (stereo not given in full) | -0.254 | -0.4 | -0.219 | -0.308 | -1.06 | 0.0802 | 1.13 | 0.684 (inactive) | -0.8 | -0.226
32 | CCCCC(=C=CC[C@@H](O)c1ccc(CO)o1)CCO | -0.369 | 0.152 | -0.0602 | 0.143 | -0.168 | 0.457 | 1.19 | 0.161 (inactive) | -0.118 | 0.238
33 | CC(C)Cc1ccc(CN2CC[C@@H](N)C2)cc1 | -0.103 | -0.816 | -0.219 | -0.711 | -1.3 | -0.505 | -1.11 | -0.132 (inactive) | -0.635 | -0.0193
34 | COc1cc(CO)cc(I)c1O[C@H]1C=C(C(=O)NCCO)C[C@@H](NC[C@@H]2CCCO2)[C@@H]1O | -0.281 | 0.445 | -0.085 | 0.674 | 0.041 | 0.625 | 1.09 | -0.225 (inactive) | 0.59 | -0.169
